Assay results: article PMC4336329 (PLoS ONE, 2015)
Hit rate of the full screen: of about 310,000 compounds, about 14,000 (4.5%) showed an effect of 50% or more. The effect is printed as a negative number. The full list was thinned out, with strong results kept by preference.

What follows are compounds tested against human ether-à-go-go-related gene (hERG) potassium channel (human, UniProt Q12809) (assay: primary screen, population patch clamp on CHO cells stably expressing hERG; higher = less effect of the substance).
Chain of human ether-à-go-go-related gene (hERG) potassium channel (Q12809 whole entry, looked up): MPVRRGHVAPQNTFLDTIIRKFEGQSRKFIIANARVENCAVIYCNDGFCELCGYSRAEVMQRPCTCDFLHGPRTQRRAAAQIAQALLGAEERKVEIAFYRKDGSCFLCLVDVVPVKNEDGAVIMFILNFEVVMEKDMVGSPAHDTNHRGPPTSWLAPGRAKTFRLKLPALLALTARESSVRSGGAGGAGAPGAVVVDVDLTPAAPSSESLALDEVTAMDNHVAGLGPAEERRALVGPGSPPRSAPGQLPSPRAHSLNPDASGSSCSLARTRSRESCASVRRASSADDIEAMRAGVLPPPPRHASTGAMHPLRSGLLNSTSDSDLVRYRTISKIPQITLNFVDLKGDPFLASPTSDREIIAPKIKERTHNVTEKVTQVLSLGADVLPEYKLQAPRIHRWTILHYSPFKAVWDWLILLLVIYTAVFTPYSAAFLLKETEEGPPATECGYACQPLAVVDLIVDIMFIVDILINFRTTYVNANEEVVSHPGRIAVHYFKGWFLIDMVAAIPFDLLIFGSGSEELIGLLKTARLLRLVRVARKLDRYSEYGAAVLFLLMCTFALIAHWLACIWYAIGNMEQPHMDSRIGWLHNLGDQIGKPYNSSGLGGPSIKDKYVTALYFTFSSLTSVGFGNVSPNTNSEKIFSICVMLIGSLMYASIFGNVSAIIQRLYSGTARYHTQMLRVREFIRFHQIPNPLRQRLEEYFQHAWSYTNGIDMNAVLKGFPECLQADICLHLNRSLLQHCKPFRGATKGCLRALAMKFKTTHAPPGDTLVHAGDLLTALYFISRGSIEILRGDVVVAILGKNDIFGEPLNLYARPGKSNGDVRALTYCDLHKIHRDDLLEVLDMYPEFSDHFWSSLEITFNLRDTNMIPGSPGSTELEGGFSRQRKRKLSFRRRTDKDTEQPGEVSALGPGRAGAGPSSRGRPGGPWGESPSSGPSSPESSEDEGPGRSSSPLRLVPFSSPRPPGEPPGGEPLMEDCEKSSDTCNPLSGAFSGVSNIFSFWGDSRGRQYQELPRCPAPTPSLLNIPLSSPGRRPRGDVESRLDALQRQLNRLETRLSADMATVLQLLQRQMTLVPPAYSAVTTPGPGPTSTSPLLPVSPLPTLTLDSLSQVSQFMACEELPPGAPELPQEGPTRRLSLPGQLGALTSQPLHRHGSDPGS
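Note: peak tail current of the secondary pulse compared with the same well before compound.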

SMILES | hERG current change (%, negative = inhibition) at 10uM [%]
Cn1ncc2c(N3CCCCC3)nc(NCCCO)nc21 | 11.9
CCOC(=O)CNC(=O)/C(=C\c1ccc(F)cc1)NC(=O)c1ccccc1 | -26.4
Cc1cccc2sc(N(CCCN(C)C)C(=O)c3ccc4ncsc4c3)nc12 | -45
Cn1c(N)c(C(=O)COC(=O)COc2ccccc2C#N)c(=O)n(C)c1=O | -23.2
O=C(c1ccco1)N1CCN(S(=O)(=O)c2cccc([N+](=O)[O-])c2)CC1 | -20.7
COC(=O)CN(C(=S)Nc1ccccc1)C1CC(=O)N(c2ccc(OC)cc2)C1=O (stereo not drawn) | -6.5
COCCn1c(-c2ccco2)csc1=Nc1cccnc1.Cl | -3.9
COc1cc(C(=O)NC(=S)Nc2nccs2)cc(OC)c1OC | 17.7
CCOC(=O)C(C)Sc1nc2c(c(=O)[nH]c(=O)n2C)n1Cc1ccc(Cl)cc1 (stereo not drawn) | -75
COc1ccc(NC(=O)C2CC(=O)OC2(C)C)cc1 (stereo not drawn) | 3.44
CC(C)(C)c1nc(S(=O)(=O)c2ccc(Cl)cc2)c(N2CCOCC2)o1 | -14.2
O=C(CSc1nnc(-c2ccccc2)n1C1CCCCC1)N1CCCC1 | -6.76
Cn1c(=O)[nH]c(=O)c2c1nc(N1CCN(CCO)CC1)n2Cc1ccccc1Cl | -6.38
CCn1c(CNC(=O)COc2ccc(C(C)C)cc2)nnc1SCC(=O)Nc1cc(F)ccc1C | -65.7
Cc1cc(C)cc(-n2ccnc2SCC(=O)Nc2ccc3c(c2)OCCO3)c1 | -14.2
CC(C)c1nnc(NC(=O)c2cc3ccccc3o2)s1 | 11.1
CCOC(=O)C1(CCc2ccccc2)CCN(Cc2ccc(C(=O)OC)cc2)CC1 | -91.8
Cc1cccc(NS(=O)(=O)c2cccc(C(=O)NCC(C)(C)N3CCOCC3)c2)c1 | 4.99
O=C(COc1ccccc1)N1CCN(c2ccc([N+](=O)[O-])c(N3CCCCC3)c2)CC1 | -13.6
O=S(=O)(NCC(c1cccnc1)N1CCN(c2ccccc2)CC1)c1cc(F)ccc1F (stereo not drawn) | -62.8
CN(C)CCN=Cc1c(O)n(Cc2ccccc2)c(=O)c2ccccc12 | -52.2
CC(=O)Nc1ccccc1OCC(=O)NC1CCCCC1C (stereo not drawn) | 8.59
O=C(NC(=S)N1CCCCC1c1cccnc1)c1ccccc1 (stereo not drawn) | 4.5

SMILES | hERG current change (%, negative = inhibition) at 10uM [%]
Cc1ccc(C(=O)N/C(=C\c2cccc([N+](=O)[O-])c2)C(=O)NCc2ccncc2)cc1 | -73.3
O=C(CCc1nc(-c2ccccc2F)no1)NCCN1CCN(Cc2ccccc2)CC1 | -43.2
Cc1ccccc1Nc1ncnc2c1cnn2C | 4.92
Cl.OCCN(CCO)CC(O)CN1c2ccccc2Sc2ccccc21 (stereo not drawn) | -12.9
CCCCCCN1CCN(c2ccc(Cl)cc2)CC1 | -66.9
COc1ccc(/C=C/C(=O)NC(=S)NN2CCCCC2c2cccnc2)cc1 (stereo not drawn) | -26.9
O=[N+]([O-])c1ccc(SCCc2cc[nH+]cc2)cc1.[Cl-] | -53.7
NC1=NC[C@@H](Cc2ccc(O)cc2)N1CCc1cccc(F)c1 | 5.43
NC(=O)c1cc([N+](=O)[O-])ccc1NCc1ccc(N)cc1 | 10.5
C=CCn1c2ccccc2c2nnc(SCC(=O)NC(C(=O)OC)C(C)C)nc21 (stereo not drawn) | -15.1
OC(CN1CCOCC1)Cn1c(-c2cccc(Cl)c2)nc2ccccc21 (stereo not drawn) | -21.3
CCN(CCCNC(=O)COc1cc(=O)n(C)c2ccccc12)c1ccccc1 | -41.3
Cc1ccc(NC(=O)CSCc2ccco2)cc1 | 21.7
NNC(=O)c1ccc2[nH]c3c(c2c1)CCCC3 | 5.31
Cc1ccc(S(=O)(=O)N2CCCC(C(=O)NCCC3=CCCCC3)C2)cc1 (stereo not drawn) | -4.03
OCC1(Cc2ccc(F)cc2F)CCCN(Cc2ccc(Cl)cc2)C1 (stereo not drawn) | -74.6
Cn1c(C(=O)NCc2cccnc2)cc2sccc21 | -10.2
CC(C)CC(c1nnnn1Cc1cccs1)N1CCN(c2nc3ccccc3s2)CC1 (stereo not drawn) | 0.473
O=[N+]([O-])c1ccccc1S(=O)(=O)Oc1ccc(C(=S)N2CCOCC2)cc1 | -75
CCc1ccc(CN(C)C(=O)c2cc(S(=O)(=O)N3CCN(CC)CC3)ccc2Cl)cc1 | -25.3
CCn1c(=O)cc(SCC(=O)N2CCCCC2)c2ccccc21 | -7.44
CC(=O)c1ccc(N2CCN(C(=O)C3CCN(S(=O)(=O)c4ccc5c(c4)CC(C)N5C(=O)C4CC4)CC3)CC2)cc1 (stereo not drawn) | -8.83
